Test results reported in PubChem BioAssay AID1159580 (chemical genetic matrix, 2015).
Among all 5,500 compounds or so, about 2,000 (36%) were called active. Another 18% or so got no clear call; they are omitted. Rule as the data show it: active = normalized growth mostly below about 0.91 (no sharp cut-off); inconclusive = no clear call, values can overlap the other calls; inactive = mostly above about 0.92. The list shows a part of the results.

Assay: chemical genetic growth profiling, strain panel (AID 1159580);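 also: tested at 20 µM; growth read once vehicle control cultures reached saturation at 30 °C; 1 = growth at the plate median or of vehicle wells; lower values mean less growth of the strain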
Conditions: S. cerevisiae deletion strains, growth OD

Measured: normalized growth

NCC#Cc1ccccc1
inactive: locus YAL013W, strain DEP1, active compounds read low 1.04 | locus YAL040C, strain CLN3, active compounds read low 0.989 | locus YCL061C, strain MRC1 (second series), active compounds read low 1.01 | locus YDR150W, strain NUM1, active compounds read low 1.02 | locus YDR363W, strain ESC2, active compounds read low 1.02 | locus YER002W, strain NOP16, active compounds read low 1 | locus YGR229C, strain SMI1, active compounds read low 1.07 | locus YMR263W, strain SAP30, active compounds read low 1 | locus YMR307W, strain GAS1, active compounds read low 1.01 | locus YNL128W, strain TEP1, active compounds read low 1.01 | locus YNL153C, strain GIM3, active compounds read low 1.15 | locus YNL175C, strain NOP13, active compounds read low 1.01 | locus YNL197C, strain WHI3, active compounds read low 1.01 | locus YNL224C, strain SQS1, active compounds read low 1.01 | locus YOR083W, strain WHI5 (second series), active compounds read low 1.01 | locus YPL055C, strain LGE1, active compounds read low 1.04
